{
  "source": "PubChem BioAssay (NCI)",
  "note": "The panel holds about 83,000 compounds, 20% with a hit somewhere; the sample as a whole holds those more often.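 Testing used 96-well plates and a 48-hour single-concentration exposure. Example: -40 means 40% of the starting cells died.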 Calls of active or inactive are those of the source. The calls were made as follows: active = growth percent below 10; inactive = the rest.",
  "data": [
    {"system": "OVCAR-8 ovarian", "experiment": "NCI-60 one-dose screen, 48 h (100 = growth as untreated, 0 = no growth, -100 = all killed)", "conditions": "10 µM unless noted", "values": [
      {"smiles": "O=S(=O)(NCCCNc1nccc(-c2c(-c3ccc(F)c(O)c3)nc3sccn23)n1)c1ccc(Cl)cc1", "growth": "52.9% (inactive)"},
      {"smiles": "Nc1ccc(S(=O)(=O)c2ccc(Cl)cc2)cc1", "growth": "107% (inactive)"},
      {"smiles": "O=C1OC(c2ccccc2)=N/C1=C\\c1ccc([N+](=O)[O-])cc1", "growth": "111% (inactive)"},
      {"smiles": "CC(Br)C(Br)c1cc2c(cc1Br)OCO2", "note": "(centres undefined)", "growth": "100% (inactive)"},
      {"smiles": "COc1ncc(-c2ccc3ncnc(Nc4cccc(Cl)c4)c3c2)cc1NS(=O)(=O)CCN1CCOCC1", "growth": "16.9% (inactive)"},
      {"smiles": "CCCCC[C@@H]1Cc2cc(O)c(C(=O)O)c3c2[C@H](C[C@@]2(CCCO2)O3)O1", "growth": "101% (inactive)"},
      {"smiles": "CC(C)C[C@H](NC(=O)[C@@H](Cc1ccccc1)n1ccc(Nc2ccccc2)cc1=O)B(O)O", "growth": "8.16% (active)"},
      {"smiles": "N#CC1=C(N)n2nc(-c3ccncc3)nc2NC1c1cccc2ccccc12", "note": "(centres undefined)", "growth": "92.7% (inactive)"},
      {"smiles": "O=c1cc(C2NCCc3c2[nH]c2ccccc32)c2c(ccc3ccccc32)o1", "note": "(centres undefined)", "growth": "60.1% (inactive)"},
      {"smiles": "CC(C)CCC[C@@H](C)[C@H]1CC[C@H]2[C@@H]3CC[C@H]4C/C(=N/O)CC[C@]4(C)[C@H]3CC[C@]12C", "growth": "96.8% (inactive)"},
      {"smiles": "COc1ccc(/C=C/C(=O)c2cccc(B(O)O)c2)cc1O", "growth": "60.1% (inactive)"},
      {"smiles": "O=c1oc2c([nH]c3ccc4ccccc4c32)c2ccccc12", "growth": "104% (inactive)"},
      {"smiles": "O=C(NCCc1c[nH]c2ccccc12)C1Cc2ccccc2CN1C(=O)c1ccco1", "note": "(centres undefined)", "growth": "100% (inactive)"},
      {"smiles": "CC/C=C\\C[C@H]1C/C=C2/C(=O)C(Cl)=C[C@@H]2C/C=C\\CCCC(=O)O1", "growth": "3.57% (active)"}
    ]}
  ]
}
